Screening results deposited in PubChem by The Scripps Research Institute Molecular Screening Center.
A selection: hits, their analogues and other compounds. The true share with any hit is near 3.5%.
TEAD-YAP block: TEAD-YAP interaction inhibition; HEK-TIYL cells, TEAD-Gal4/YAP UAS-luciferase luminescence; AID 1259422; inhibition, % at 9.12 µM; hit rate 1.4% among 640,000; in the data active means inhibition above about 32%;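 further: 0% = median of test compound wells and 100% = reference inhibitor wells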
MITF inh: blocks human microphthalmia-associated transcription factor; O75030; AlphaScreen MITF homodimerization, bead proximity signal; inhibition, % at 2.6 µM; hit rate 0.91% among 650,000; AID 1259374; in the data active means inhibition above about 50%;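 further: 0% = vehicle wells with protein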
Target sequence (O75030 whole entry, looked up): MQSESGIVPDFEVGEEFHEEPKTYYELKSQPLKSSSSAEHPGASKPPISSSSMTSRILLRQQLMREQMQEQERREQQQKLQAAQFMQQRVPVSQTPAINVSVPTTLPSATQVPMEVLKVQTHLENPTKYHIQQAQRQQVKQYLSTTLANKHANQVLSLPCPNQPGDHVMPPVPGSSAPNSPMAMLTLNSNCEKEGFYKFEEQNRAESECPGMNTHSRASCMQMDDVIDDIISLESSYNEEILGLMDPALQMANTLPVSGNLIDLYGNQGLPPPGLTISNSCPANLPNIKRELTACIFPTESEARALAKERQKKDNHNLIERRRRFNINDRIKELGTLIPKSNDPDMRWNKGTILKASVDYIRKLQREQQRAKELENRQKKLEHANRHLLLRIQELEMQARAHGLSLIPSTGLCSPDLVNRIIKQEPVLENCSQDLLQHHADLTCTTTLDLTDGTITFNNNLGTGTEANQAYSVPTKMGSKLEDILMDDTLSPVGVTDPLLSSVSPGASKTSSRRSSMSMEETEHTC
FBW7 activator: human FBW7 E3 ligase activation, primary screen | Q969H0 | AlphaScreen FBW7–phospho-cyclin E peptide binding, activator screen | normalized activity (activation), % at 26.1 µM | hit rate 0.13% among 650,000 | AID 1259310; in the data active means normalized activity above about 1.9%;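 further: purified mutant Fbw7 with reduced substrate affinity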
GPR151 ag: activates the human receptor GPR151; PathHunter beta-arrestin GPR151 cells, luminescence; activation, % at 11.2 µM; Q8TDV0; AID 1508602; hit rate 1% among 650,000; in the data active means activation above about 4.9%;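 further: 0% = median of compound wells and 100% = cells with positive control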
GPR151 conf act: human GPR151 activation, confirmation screen; shares compounds with GPR151 ag; GPR151 PathHunter beta-arrestin cells, luminescence, 90 min; % of EA-reagent control over plate median; activation, % at 11.2 µM; 6,700 tested, under 10 active; AID 1508609;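 active means mean percent activation across replicates above the confirmation screen cutoff of 4.91%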
GPR119 ag: activates human GPR119 in a GPR151 counter-screen; shares compounds with GPR151 ag; GPR119 PathHunter beta-arrestin cells, luminescence, 90 min; 0 = compound-well median, 100 = enzyme-acceptor control; hit rate 0.3% among 6,700; AID 1508611; activation, % at 11.2 µM;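 active means mean percent activation in the counterscreen above 29.09%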;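 further: counterscreen on off-target GPR119 to flag nonselective hits from the GPR151 activator screen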
Starred values were filed as active, the others as inactive; nt = no result given.

SMILES | TEAD-YAP block | MITF inh | FBW7 activator | GPR151 ag | GPR151 conf act | GPR119 ag
CC1(CCc2ccccc2)NC(=O)N(N)C1=O (centres undefined) | 15.9 | -2.6 | 0.3 | 6.7* | -0.7 | -3.4
CCCCCOC(=O)c1ccc(N2C(=O)c3ccc(Oc4ccc(N)cc4)cc3C2=O)cc1 | -5.8 | -9.7 | 0.0 | -0.2 | nt | nt
CCCc1cc2c(=O)c(-c3ccc4c(c3)OCO4)c(CC)oc2cc1O | 9.9 | -7.8 | -0.2 | 1.7 | nt | nt
CCCSc1ncc(Cl)c(C(=O)Nc2ccc(OC)cc2)n1 | -0.6 | 2.9 | -0.1 | 1.9 | nt | nt
CCOC(=O)c1c(C)[nH]c(NC(=O)Nc2ccc(C(=O)OC)cc2)c1C | -10.4 | -13.2 | 1.0 | -1.4 | nt | nt
CCCN(CCC)S(=O)(=O)c1ccc(NS(C)(=O)=O)cc1 | -1.2 | -0.4 | -0.2 | -0.2 | nt | nt
O=C(Nc1ccc(S(=O)(=O)N2CCCCC2c2cccnc2)cc1)C1CCCCC1 (centres undefined) | -14.1 | -7.1 | 0.0 | -1.8 | nt | nt
O=C(NC1CC2CCCC(C1)N2CC(=O)N1CCCc2ccccc21)C1CCCCC1 (centres undefined) | 7.4 | 14.6 | 0.4 | 8.7* | 0.3 | 5.7
COc1ccc2c(c1)CCC(C)N2S(=O)(=O)c1ccc(C2CNC(=O)C2)cc1 (centres undefined) | 2.9 | 2.0 | 0.1 | 8.3* | 0.3 | 4.2
CC(=O)c1cccc(NC(=O)c2c(C)nn(-c3ccccc3)c2-n2cccc2)c1 | -5.4 | -1.7 | 0.1 | 1.6 | nt | nt
Cc1ccc(CSc2nc3[nH]ncc3c(=O)n2-c2cccc(C)c2)cc1 | -10.2 | 4.3 | -0.1 | 9.0* | 0.5 | 9.9
Cc1ccccc1N(CC(=O)N1CCCC1)S(=O)(=O)c1ccc(Cl)cc1 | -11.6 | 18.9 | 0.1 | -0.1 | nt | nt
CCC(C)C(NC(=O)C(CCC(=O)OCc1ccccc1)NC(=O)C(CC(C)C)NC(=O)OC(C)(C)C)C(=O)NC(C)C(N)=O (centres undefined) | -1.3 | 3.5 | 0.2 | -0.1 | nt | nt
O=C(COc1ccccc1)NCCCS(=O)(=O)N1CCN(c2ncccn2)CC1 | -5.8 | 8.5 | 0.0 | -1.0 | nt | nt
CC1=C(C(=O)Nc2ccc(F)cc2)C(c2ccccc2Br)NC(=O)N1 (centres undefined) | 0.7 | 1.3 | -0.2 | 5.1* | 0.4 | -3.2
Cn1c(=O)c2c(ncn2CC(=O)NNC(=S)Nc2ccccc2)n(C)c1=O | 6.5 | 6.1 | -0.4 | 0.2 | nt | nt
COc1ccc(CCNC(=O)/C=C\C(=O)O)cc1OC | -5.0 | 4.1 | -0.2 | 5.0* | 1.8 | 1.0
Cc1cc(NCCN2CCOCC2)nc(Cl)n1 | -2.1 | 1.9 | -0.1 | 6.2* | -0.7 | -8.6
CCCCCOc1ccc(NC(=O)C(C)C)cc1 | -67.8 | -10.6 | 0.0 | 13.7* | -0.2 | -1.9
O=C(Nc1ccccc1N(C(=O)C1CC1)S(=O)(=O)c1cccs1)C1CC1 | 2.6 | 2.8 | -0.1 | 5.0* | -0.1 | 15.4
O=C(CNC(=O)c1cccc(F)c1)N/N=C/c1ccccn1 | -19.6 | -3.5 | 0.1 | 3.0 | nt | nt
COCCCNc1nc2nonc2nc1N1CCN(C2CCCC2)CC1 | 2.4 | -0.6 | -0.1 | 5.7* | 1.3 | 10.8
Cn1c(=NC(=O)c2ccc(S(C)(=O)=O)cc2)sc2cc([N+](=O)[O-])ccc21 | -1.2 | 20.0 | 1.1 | 0.2 | nt | nt
Cc1ccc(C)c(NC(=O)Nc2ccc(Nc3nc(C)cc(N4CCOCC4)n3)cc2)c1 | -19.3 | 9.6 | -0.1 | -0.7 | nt | nt
CCOC(=O)Nc1ccc(I)cc1 | -37.8 | 1.4 | 0.2 | 0.8 | nt | nt
SMILES | TEAD-YAP block | MITF inh | FBW7 activator | GPR151 ag | GPR151 conf act | GPR119 ag
COC(=O)C(CCCCNC(=O)c1ccccc1)NC(=O)c1ccccc1 (centres undefined) | 3.0 | 6.4 | -0.1 | -0.4 | nt | nt
CC1(C)C(=O)Nc2ccccc2N1C(=O)COC(=O)c1ccc([N+](=O)[O-])o1 | 3.0 | -3.1 | -0.2 | 5.7* | -0.7 | 1.3
C/C(=N\Nc1ccccn1)c1ccc(-n2ccnc2)cc1 | -15.1 | 16.0 | -0.2 | 2.8 | nt | nt
O=C(NC1CC1)c1ccc(-c2cnn3c(N4CCC[C@H]4CO)ccnc23)cc1 | -64.0 | 0.9 | -0.3 | 2.1 | nt | nt
CSc1nnc(NC(=O)c2cc(Cl)ccc2Cl)s1 | -11.7 | -3.8 | 0.0 | -3.0 | nt | nt
COc1cccc(COC(=O)c2nc3nccc(C)n3n2)c1 | -4.9 | -0.9 | 0.0 | 0.5 | nt | nt
C=CCC(CC=C)(C(=O)O)c1ccccc1 | 1.3 | 5.0 | 0.4 | 5.8* | -0.6 | -7.0
O=C(Oc1c(Br)cc(Cl)c2cccnc12)N1CCCCC1 | -10.7 | -11.6 | 0.0 | -0.5 | nt | nt
COc1ccc(C)cc1S(=O)(=O)N1CCN(C(=O)c2ncoc2-c2cccs2)CC1 | -1.6 | 7.4 | -0.1 | -0.6 | nt | nt
COCCn1c(C)cc(C(=O)COC(=O)c2cccnc2SC)c1C | 10.4 | 7.3 | -0.1 | -6.4 | nt | nt
Nc1nc(N)c2sc(Nc3ccccc3)nc2n1 | -14.6 | -3.6 | 0.2 | -2.0 | nt | nt
CCCCOc1ccc(NC(=O)C(=O)NC(C)C)cc1 | 7.4 | -11.9 | -0.2 | 5.6* | 0.5 | 0.2
COc1cc(OC)cc(C(=O)N2CCN(Cc3cc(OC)c(OC)c(OC)c3)CC2)c1 | 4.8 | 29.0 | -0.1 | -1.0 | nt | nt
COc1cc(OC)cc(-c2nnc(SCC(=O)c3cccc([N+](=O)[O-])c3)o2)c1 | -2.6 | 10.7 | -0.1 | 7.2* | -0.8 | -16.4
CCOc1ccc(C(=O)CC(NCCN2CCOCC2)C(=O)O)cc1 (centres undefined) | -1.4 | -1.0 | 0.0 | 1.7 | nt | nt
CCCCCCCCCCCCCc1ccco1 | 6.2 | -8.7 | 0.0 | 7.1* | -0.4 | 3.3
CC(=O)Nc1ccc(OCC(O)CNC2CCCC2)cc1 (centres undefined) | -0.9 | 24.4 | 0.3 | 5.5* | 0.8 | 12.0
Cc1ccc(NCCNS(=O)(=O)c2cc(C)c(C)cc2C)nn1 | 1.6 | 9.3 | 0.8 | 8.4* | -0.2 | 2.8
CCOC(=O)COc1ccc(S(=O)(=O)Nc2ccc(C(=O)OCC)cc2)cc1 | -0.1 | -7.0 | 0.0 | 5.0* | -0.9 | 2.5
Cc1sc2c(c1C)c(=O)n(-c1ccccc1)c(=O)n2CC(N)=O | 0.9 | -4.4 | 0.1 | 0.6 | nt | nt
COC(=O)COc1ccc(NS(=O)(=O)c2ccc(NC(C)=O)cc2)cc1 | 3.9 | 9.2 | 0.8 | -0.9 | nt | nt
O=C(Nc1ccc(F)cc1F)C1CCN(C(=O)c2ccc(Br)cc2)CC1 | 4.8 | 8.5 | 0.1 | 5.5* | -0.1 | -1.7
CN(C)S(=O)(=O)c1ccc(C(=O)Nc2c3c(nn2-c2cccc(Cl)c2)CS(=O)(=O)C3)cc1 | -5.7 | 2.2 | -0.1 | 0.7 | nt | nt
COc1ccccc1NS(=O)(=O)c1ccc(Oc2ccccc2OC)cc1 | 19.8 | 2.9 | 1.0 | -0.7 | nt | nt
O=C(C1CCN(Cc2ccc3c(c2)OCO3)CC1)N1CCOCC1 | -3.7 | 25.6 | 0.0 | 5.2* | -0.3 | 10.4
